Inconclusive results are not listed. Calls of active or inactive are those of the source. Unless noted, the call rests on the fitted dose curve; in most records, active means well fitted curve in the direction sought with a large enough effect in the repeat runs; inconclusive means weak or mixed curves; inactive means no such curve, though single readings can be large; an effect the other way counts as inactive or inconclusive.
Tests used:
[1] = target: Thyrotropin receptor (Homo sapiens) (UniProt P16473); assay: qHTS assay to identify small molecule antagonists of the thyroid stimulating hormone receptor (TSHR) signaling pathway (AID 1259385; calls by dose curve; further: nearly all actives have a fitted effect of over 20% in size)
Chain of Thyrotropin receptor (Homo sapiens) (P16473 whole entry, looked up): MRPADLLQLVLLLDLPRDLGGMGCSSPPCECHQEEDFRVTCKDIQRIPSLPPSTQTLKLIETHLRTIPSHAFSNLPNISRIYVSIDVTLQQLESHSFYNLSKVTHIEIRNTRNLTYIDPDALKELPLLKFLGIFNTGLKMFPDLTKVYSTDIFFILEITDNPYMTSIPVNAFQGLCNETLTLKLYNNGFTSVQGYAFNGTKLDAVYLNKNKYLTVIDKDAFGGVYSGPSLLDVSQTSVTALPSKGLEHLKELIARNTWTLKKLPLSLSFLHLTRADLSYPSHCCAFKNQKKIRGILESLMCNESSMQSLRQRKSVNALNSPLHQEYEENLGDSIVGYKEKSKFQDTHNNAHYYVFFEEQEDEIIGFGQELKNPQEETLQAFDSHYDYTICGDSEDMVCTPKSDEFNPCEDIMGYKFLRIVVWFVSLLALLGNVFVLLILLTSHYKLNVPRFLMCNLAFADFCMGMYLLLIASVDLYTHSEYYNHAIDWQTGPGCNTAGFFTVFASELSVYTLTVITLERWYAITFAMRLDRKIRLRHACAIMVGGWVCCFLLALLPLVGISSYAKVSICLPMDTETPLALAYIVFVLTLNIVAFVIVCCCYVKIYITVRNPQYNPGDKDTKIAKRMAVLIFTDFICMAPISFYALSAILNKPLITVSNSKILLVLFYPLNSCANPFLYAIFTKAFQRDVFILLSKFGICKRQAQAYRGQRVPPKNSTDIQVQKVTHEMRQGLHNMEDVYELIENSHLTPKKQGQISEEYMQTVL
Method in brief: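 TSHR-HEK293 cells were plated and held 18 h at 37C/5% CO2, then given compound plus Ro20-1724 and stimulated with TSH at 1.5 ng/mL final. After 30 min at room temperature, cAMP was detected with cAMP-d2/anti-cAMP-cryptate (1 h) by fluorescence.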

[2] = qHTS assay to identify small molecule agonists of the estrogen receptor alpha (ER-alpha) signaling pathway in the presence of an antagonist - cell viability counter screen (AID 1259386);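 further: series mostly up to about 92 µM; cells exposed to compounds for 22 h at 37 °C before the viability read; nearly all actives have a fitted effect of over 30% in size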
Method in brief: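 In this counter screen, compound effects on VM7Luc4E2 viability were tested in the presence of the antagonist ICI-182,780 at 10.0nM final. Compounds were dosed at 15 concentrations, exposure lasted 22hr, and the CellTiter-Fluor signal was read.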

[3] = target: Progesterone receptor (Homo sapiens) (UniProt P06401); assay: qHTS assay to identify small molecule agonists of the progesterone receptor (PR) signaling pathway (AID 1346784; calls by dose curve; further: nearly all actives have a fitted effect of over 30% in size)
Chain of Progesterone receptor (Homo sapiens) (P06401 whole entry, looked up): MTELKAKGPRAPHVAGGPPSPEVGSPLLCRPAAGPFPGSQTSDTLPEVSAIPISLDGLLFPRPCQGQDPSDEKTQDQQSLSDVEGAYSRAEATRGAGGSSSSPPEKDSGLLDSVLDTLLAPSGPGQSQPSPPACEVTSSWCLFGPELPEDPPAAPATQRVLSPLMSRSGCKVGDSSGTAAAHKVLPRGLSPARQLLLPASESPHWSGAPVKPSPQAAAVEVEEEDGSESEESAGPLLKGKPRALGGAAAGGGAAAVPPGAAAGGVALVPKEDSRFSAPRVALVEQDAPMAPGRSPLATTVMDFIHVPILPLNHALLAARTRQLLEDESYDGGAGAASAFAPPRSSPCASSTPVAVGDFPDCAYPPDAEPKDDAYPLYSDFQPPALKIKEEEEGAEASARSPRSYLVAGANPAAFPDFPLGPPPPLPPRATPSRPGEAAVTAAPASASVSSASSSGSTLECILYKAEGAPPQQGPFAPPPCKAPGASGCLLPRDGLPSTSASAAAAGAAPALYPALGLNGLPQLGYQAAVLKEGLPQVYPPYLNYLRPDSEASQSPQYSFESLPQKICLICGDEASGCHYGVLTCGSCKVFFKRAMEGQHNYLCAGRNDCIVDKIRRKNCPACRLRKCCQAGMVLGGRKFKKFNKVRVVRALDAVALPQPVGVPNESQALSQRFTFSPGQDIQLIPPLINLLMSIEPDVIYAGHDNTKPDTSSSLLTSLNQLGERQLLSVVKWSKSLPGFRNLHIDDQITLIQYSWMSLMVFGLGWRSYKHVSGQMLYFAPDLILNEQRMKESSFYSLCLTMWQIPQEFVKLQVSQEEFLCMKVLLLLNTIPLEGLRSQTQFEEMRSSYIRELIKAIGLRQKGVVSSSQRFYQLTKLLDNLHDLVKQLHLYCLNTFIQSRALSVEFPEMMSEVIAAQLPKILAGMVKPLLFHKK
Method in brief: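 Cells (PR-UAS-bla HEK 293T, GripTite) were plated in assay medium containing 2% charcoal-stripped FBS and incubated 6 hr. Test compounds in DMSO were added for 16 hr at 37C. FRET substrate was then loaded for 2 hr at room temperature before fluorescence reading.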

[4] = qHTS assay to identify small molecule antagonists of the progesterone receptor (PR) signaling pathway - cell viability counter screen (AID 1346798); further: series mostly up to about 92 µM; nearly all actives have a fitted effect of over 50% in size
Method in brief: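 Counter screen for cytotoxicity: viability of PR-UAS-bla HEK293T cells was measured with CellTiter-Glo luminescence following 16 hr compound exposure in the presence of R5020.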

[5] = qHTS assay to identify small molecule agonists of the progesterone receptor (PR) signaling pathway - cell viability counter screen (AID 1346799; calls by dose curve; further: nearly all actives have a fitted effect of over 45% in size; further: potency means the concentration at half of the fitted maximal effect)
Method in brief: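 Cells (PR-UAS-bla HEK293T) are plated at 3,000/well in 2% charcoal-stripped FBS medium, rested 6 hr, dosed and incubated 16 hr at 37C. CellTiter-Glo is then added and luminescence measured after 30 min at room temperature.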

[6] = qHTS assay to identify small molecule antagonists of the TGF-beta/Smad signaling pathway - cell viability counter screen (AID 1346824); further: nearly all actives have a fitted effect of over 50% in size
Method in brief: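 SBE-bla HEK 293T cells were plated overnight at 37 C, then given compounds in DMSO plus TGF-beta1 (added as 0.25 ng/mL solution) for 5 hr. After the bla read, CellTiter-Glo was added to the same wells and luminescence read after 30 min at room temperature.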

[7] = qHTS assay to identify small molecule agonists of the TGF-beta/Smad signaling pathway - cell viability counter screen (AID 1346829); further: top concentration of the series differs between compounds; nearly all actives have a fitted effect of over 45% in size
Method in brief: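 HEK 293T SBE-bla line, 5 hr compound exposure at 37 C, multiplexed CellTiter-Glo viability read by luminescence.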

[8] = qHTS assay to identify small molecule agonists of the TGF-beta/Smad signaling pathway (AID 1346859; active means well fitted activation curve with a large enough effect in the signal ratio in the repeat runs, not every such curve was filed as active; the % refers to the signal ratio; further: series mostly up to about 77 µM)
Method in brief: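 Reporter line: HEK 293T with stably integrated SBE-controlled beta-lactamase. Compound exposure lasts 5 hr at 37 C and 5% CO2; substrate loading follows for 2 hr at room temperature, with emission read at 460 and 530 nm.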

[9] = target: Thyrotropin-releasing hormone receptor (Homo sapiens) (UniProt P34981); assay: qHTS assay to identify small molecule antagonists of the thyrotropin-releasing hormone receptor (TRHR) signaling pathway (AID 1346877; active means well fitted inhibition curve with a large enough effect in the repeat runs, not every such curve was filed as active; further: series mostly up to about 51 µM)
Chain of Thyrotropin-releasing hormone receptor (Homo sapiens) (P34981 whole entry, looked up): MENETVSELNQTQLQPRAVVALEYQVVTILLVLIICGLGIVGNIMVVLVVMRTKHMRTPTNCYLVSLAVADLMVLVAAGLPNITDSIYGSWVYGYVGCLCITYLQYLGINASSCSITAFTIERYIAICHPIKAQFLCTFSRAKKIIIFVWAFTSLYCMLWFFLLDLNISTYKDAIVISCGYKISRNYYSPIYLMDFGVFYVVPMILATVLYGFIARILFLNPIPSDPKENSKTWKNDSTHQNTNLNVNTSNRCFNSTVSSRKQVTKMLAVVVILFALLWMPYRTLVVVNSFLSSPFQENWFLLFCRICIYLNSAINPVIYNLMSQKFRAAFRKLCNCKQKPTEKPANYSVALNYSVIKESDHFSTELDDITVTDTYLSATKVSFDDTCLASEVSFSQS
Method in brief: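 Kinetic fluorescence (3 min, 1 s resolution) following stimulation with TRH at 1 nM final; HEK293 cells bearing human TRHR; 5 min compound preincubation at RT; concentration-response over 15 points, triplicates.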

[10] = target: Thyrotropin-releasing hormone receptor (Homo sapiens) (UniProt P34981); assay: qHTS assay to identify small molecule agonists of the thyrotropin-releasing hormone receptor (TRHR) signaling pathway (AID 1346891; calls by dose curve;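 further: HEK293 cells expressing TRHR with calcium dye readout; series mostly up to about 58 µM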)
Method in brief: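 Cells: TRHR-Hek293, seeded and incubated 18 h. Dye loading: 2 h at 37 °C. Compound added from DMSO stock by pin tool. Read-out: kinetic calcium fluorescence over 3 min.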

[11] = Human pregnane X receptor (PXR) small molecule agonists, qHTS cell viability counter screen (AID 1346977); further: nearly all actives have a fitted effect of over 50% in size
Method in brief: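 Cytotoxicity counter screen run in the same wells as the PXR luciferase assay, using PXR-Luc HepG2 cells in charcoal-stripped serum medium. Viability: CellTiter-Fluor fluorescence after 24hr compound treatment.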

[12] = Caspase-3/7 induction in HepG2 cells by small molecules, qHTS assay (AID 1346978); further: nearly all actives have a fitted effect of over 15% in size
Method in brief: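 Wild-type HepG2 cells (2,000/well) were settled 5 h at 37 C, 5% CO2, then exposed to compounds in DMSO for 17 h. Caspase-3/7 activity was read by luminescence 30 min after adding Caspase-Glo 3/7 reagent at room temperature.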

[13] = Caspase-3/7 induction in CHO-K1 cells by small molecules, qHTS cell viability counter screen (AID 1346979); further: nearly all actives have a fitted effect of over 35% in size
Method in brief: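 Cytotoxicity counter screen run in parallel with the caspase-3/7 assay: CHO-K1 cells, 16hr compound treatment at 37C, then CellTiter-Fluor for 1hr before fluorescence reading.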

[14] = Caspase-3/7 induction in CHO-K1 cells by small molecules, qHTS assay (AID 1346980); further: nearly all actives have a fitted effect of over 15% in size
Method in brief: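 Wild-type cells were seeded at 1,500 per well and settled 5 hr at 37 C, 5% CO2, then exposed to DMSO-dissolved compounds for 17 hr. Caspase-Glo 3/7 reagent was added, and luminescence was read after 30min at room temperature.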

[15] = target: Nuclear receptor subfamily 1 group I member 2 (Homo sapiens) (UniProt O75469); assay: Human pregnane X receptor (PXR) small molecule agonists, qHTS assay (AID 1346982); further: nearly all actives have a fitted effect of over 35% in size; further: potency means the concentration at half of the fitted maximal effect
Chain of Nuclear receptor subfamily 1 group I member 2 (Homo sapiens) (O75469 whole entry, looked up): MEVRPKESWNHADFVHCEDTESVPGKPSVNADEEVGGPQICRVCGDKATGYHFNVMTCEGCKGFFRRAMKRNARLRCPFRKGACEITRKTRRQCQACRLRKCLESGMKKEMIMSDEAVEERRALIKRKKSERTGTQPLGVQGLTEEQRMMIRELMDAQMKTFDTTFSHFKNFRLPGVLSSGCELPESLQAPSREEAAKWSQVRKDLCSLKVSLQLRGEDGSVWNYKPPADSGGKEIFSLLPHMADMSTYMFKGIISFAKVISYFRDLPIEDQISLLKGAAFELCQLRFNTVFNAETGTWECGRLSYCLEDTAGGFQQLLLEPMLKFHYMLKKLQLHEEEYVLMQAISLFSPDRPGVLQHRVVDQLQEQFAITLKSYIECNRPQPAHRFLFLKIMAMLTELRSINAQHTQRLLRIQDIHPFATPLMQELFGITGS
Method in brief: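 Reporter HepG2 cells expressing PXR-Luc are cultured in charcoal-stripped FBS (5%), treated with compounds for 24 hr at 37 C, and assayed by ONE-Glo luminescence after 30 min at room temperature.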

[16] = Caspase-3/7 induction in HepG2 cells by small molecules, qHTS cell viability counter screen (AID 1346981); further: series mostly up to about 92 µM; nearly all actives have a fitted effect of over 30% in size
Method in brief: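 In this quantitative HTS counter screen, compounds delivered in DMSO were left on unmodified HepG2 cells for 16 hr at 37 C. Viability was then determined fluorometrically with CellTiter-Fluor, in parallel with caspase-3/7 induction in the same wells.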

[17] = target: Nuclear receptor subfamily 1 group I member 2 (Rattus norvegicus) (UniProt Q9R1A7); assay: Rat pregnane X receptor (rPXR) activation by small molecules, qHTS assay (AID 1346983); settings: rPXR luciferase reporter cells, One-Glo luminescence, 24 h; max activation: stronger effect = higher value; further: nearly all actives have a fitted effect of over 20% in size
Chain of Nuclear receptor subfamily 1 group I member 2 (Rattus norvegicus) (Q9R1A7 whole entry, looked up): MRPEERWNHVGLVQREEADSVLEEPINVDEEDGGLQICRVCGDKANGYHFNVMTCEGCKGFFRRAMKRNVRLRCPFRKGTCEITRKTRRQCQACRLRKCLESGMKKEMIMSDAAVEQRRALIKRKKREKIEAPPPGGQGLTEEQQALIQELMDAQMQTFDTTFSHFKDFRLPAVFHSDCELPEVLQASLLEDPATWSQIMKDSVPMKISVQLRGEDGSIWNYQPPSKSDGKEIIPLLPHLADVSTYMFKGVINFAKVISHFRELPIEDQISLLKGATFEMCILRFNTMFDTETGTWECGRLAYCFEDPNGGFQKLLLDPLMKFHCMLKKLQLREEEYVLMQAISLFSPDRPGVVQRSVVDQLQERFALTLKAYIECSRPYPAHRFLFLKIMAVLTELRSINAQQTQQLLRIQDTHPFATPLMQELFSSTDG
Method in brief: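 Cell-based rPXR luciferase reporter assay, 2,000 cells per well, rested 5hr at 37 C before compound addition in DMSO, then 24 hr at 37 C. One-Glo reagent was added and luminescence read after 30 min at room temperature.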

[18] = target: Nuclear receptor subfamily 1 group I member 2 (Homo sapiens) (UniProt O75469); assay: CYP3A4 induction through human pregnane X receptor (PXR) by small molecules, qHTS assay (AID 1346984); further: nearly all actives have a fitted effect of over 40% in size
Method in brief: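 Induction measured in HepG2-based DPX-2 cells co-expressing human PXR and a CYP3A4 promoter-driven luciferase. After a 24-hour compound exposure, cells received CYP3A4 luciferin substrate at 3uM final for 3 hours, and light output was then recorded.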

[19] = target: Nuclear receptor subfamily 1 group I member 2 (Homo sapiens) (UniProt O75469); assay: Human pregnane X receptor (PXR) activation by small molecules, qHTS assay (AID 1346985); further: nearly all actives have a fitted effect of over 40% in size
Method in brief: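 DPX-2 cells (HepG2 co-transfected with a PXR response element and a CYP3A4-promoter luciferase construct) were seeded at 2,000 per well, rested 5 hr at 37C, then exposed to DMSO-dissolved compounds for 24 hr. Activation was read as luciferase luminescence.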

[20] = target: Progesterone receptor (Homo sapiens) (UniProt P06401); assay: qHTS assay to identify small molecule antagonists of the progesterone receptor (PR) signaling pathway (AID 1346795; active means well fitted inhibition curve with a large enough effect in the signal ratio in the repeat runs, not every such curve was filed as active; the % refers to the signal ratio)
Method in brief: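 Antagonist mode: compounds tested against 1 nM (final) promegestone stimulation in HEK293T cells expressing PR-UAS-bla reporter, 16 hr at 37C, 5% CO2; beta-lactamase activity detected via B/G FRET substrate after 2 hr at room temperature.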
On the % scale 0 is the no-effect control and ±100 the full control effect.

Oc1ccc2c(c1)OC[C@@H](N1CCC(O)(c3ccc(F)cc3)CC1)[C@H]2O
inactive: Potency [1] | outcome [2] | Potency [3] | Potency [4] | Potency [5] | outcome [6] | outcome [7] | outcome [8] | outcome [9] | outcome [10] | Potency [11] | outcome [12] | Potency [13] | outcome [14]
active: Potency [15] 11.9 µM

COC(=O)c1ccc(C(=O)OC)c(C(=O)OC)c1
inactive: Potency [1] | outcome [2] | Potency [3] | Potency [4] | Potency [5] | outcome [6] | outcome [7] | outcome [8] | Potency [11] | outcome [12] | Potency [13] | outcome [14] | outcome [16] | Potency [15]

CO[Si](CCCNCCC[Si](OC)(OC)OC)(OC)OC
inactive: Potency [1] | outcome [2] | Potency [3] | Potency [4] | Potency [5] | outcome [6] | outcome [7] | outcome [8] | outcome [9] | outcome [10] | Potency [11] | outcome [12] | Potency [13] | outcome [14]

CCCOCC(C)OCC(C)O (configuration not stated)
inactive: Potency [1] | outcome [2] | Potency [3] | Potency [4] | Potency [5] | outcome [6] | outcome [7] | outcome [8] | outcome [9] | outcome [10] | Potency [11] | outcome [12] | Potency [13] | outcome [14]

CSc1ccc(C=O)cc1
inactive: Potency [1] | outcome [2] | Potency [3] | Potency [4] | Potency [5] | outcome [6] | outcome [7] | outcome [8] | Potency [11] | outcome [12] | Potency [13] | outcome [14] | Potency [15]

CC1(C)OC(=O)Nc2ccc(Br)cc21
active: Potency [15] 23.7 µM
inactive: Potency [1] | outcome [2] | Potency [3] | Potency [4] | Potency [5] | outcome [6] | outcome [7] | outcome [8] | outcome [9] | outcome [10] | Potency [11] | outcome [12] | Potency [13] | outcome [14] | outcome [16]

NCCNC(=O)c1ccc(Cl)cn1
inactive: Potency [1] | outcome [2] | Potency [3] | Potency [4] | Potency [5] | outcome [6] | outcome [7] | outcome [8] | outcome [9] | outcome [10] | Potency [11] | outcome [12] | Potency [13] | outcome [14] | outcome [16] | Potency [15] | max activation [17] -1.85% | Potency [18] | Potency [19]

CCCCCCC(=O)OCC
inactive: Potency [1] | outcome [2] | Potency [3] | Potency [4] | Potency [5] | outcome [6] | outcome [9] | outcome [10] | Potency [11] | outcome [12] | Potency [13] | outcome [14] | outcome [16] | Potency [15]

O=C(O)c1cccc(C(=O)O)n1
inactive: Potency [1] | outcome [2] | Potency [20] | Potency [4] | outcome [6] | outcome [7] | outcome [9] | outcome [10] | Potency [11] | outcome [12] | Potency [13] | outcome [14] | outcome [16] | Potency [15]

O=C(O)C(O)[C@H](O)[C@@H](O)[C@H](O)[C@H](O)CO (some centres not stated)
active: Potency [5] 49.1 µM
inactive: Potency [1] | outcome [2] | Potency [20] | outcome [6] | outcome [7] | outcome [8] | Potency [11] | Potency [13] | outcome [14] | Potency [15]

O=C(O)c1ccccc1-c1ccc(C(F)(F)F)cc1
inactive: Potency [1] | outcome [2] | Potency [20] | Potency [4] | Potency [5] | outcome [6] | outcome [7] | outcome [8] | outcome [9] | outcome [10] | Potency [11] | outcome [12] | outcome [14] | Potency [15] | max activation [17] -1.61% | Potency [18] | Potency [19]

C#CC(O)C(CC)CCCC (configuration not stated)
inactive: Potency [1] | outcome [2] | Potency [20] | Potency [4] | Potency [5] | outcome [6] | outcome [7] | outcome [8] | outcome [9] | outcome [10] | Potency [11] | Potency [13] | outcome [14] | outcome [16]

NC(=O)c1c(Cl)cccc1Cl
active: Potency [15] 0.0611 µM
inactive: Potency [1] | outcome [2] | Potency [3] | Potency [4] | Potency [5] | outcome [6] | outcome [8] | outcome [9] | outcome [10] | Potency [11] | Potency [13] | outcome [14]

CN(C)CCn1nnnc1SCC1=C(C(=O)O)N2C(=O)[C@@H](NC(=O)Cc3csc(N)n3)[C@H]2SC1
inactive: Potency [1] | outcome [2] | Potency [20] | Potency [4] | Potency [5] | outcome [6] | outcome [7] | outcome [8] | outcome [9] | outcome [10] | Potency [11] | outcome [12] | Potency [13] | outcome [14] | outcome [16] | Potency [15] | max activation [17] 14.1% | Potency [18] | Potency [19]
